Assay [1] can be described thus: Nuclear factor erythroid 2-related factor 2/antioxidant responsive element (Nrf2/ARE) small molecule agonists: qHTS cell viability counter screen in human keratinocytes (AID 1919968; active = well fitted cell-killing curve with a large enough effect in the repeat runs; also: nearly all actives have a fitted effect of over 55% in size; also: potency is read from the fitted curve at half-maximal effect). In outline:
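HaCaT ARE reporter line, 1,500 cells/well; 5 h settle, 37 C/5% CO2; cpd in DMSO pinned; 23 h exposure; CellTiter-Fluor, 1 h; fluorescence.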

Assay [2] in a line: Nuclear factor erythroid 2-related factor 2/antioxidant responsive element (Nrf2/ARE) small molecule agonists: luciferase reporter gene qHTS assay in human keratinocytes (AID 1919969). Also: nearly all actives have a fitted effect of over 35% in size.
Assay [3] addresses Gonadotropin-releasing hormone receptor (Homo sapiens) (UniProt P30968). Briefly: Human gonadotropin-releasing hormone receptor (GnRHR) small molecule agonists, calcium flux assay in GnRHR-HEK293 cells (AID 1920063). Also: nearly all actives have a fitted effect of over 35% in size. In outline: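 GnRHR-HEK293, 1500 cells/well, 18 h 37 C/5% CO2; Ca dye 1 h 37 C; cpd pinned (DMSO), agonist mode; kinetic FL 480/540, 3 min, 1 s reads; 15 conc, n=3.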

A short description of assay [4]: G protein-coupled receptor (GPCR) small molecule agonists, calcium flux assay: HEK293 wild type cell line counter screen (AID 1920065). The procedure, abridged: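 Kinetic fluorescence at Ex/Em 480/540, recorded every second over 3 min, served as the read-out after compound addition. Each compound was tested at 15 concentrations in triplicate on cells pre-loaded with calcium dye for 1 h.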

Assay [5] is described as follows: p53 small molecule agonists, cell-based qHTS assay with human liver microsomes (AID 1963577).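 Also: p53 response element beta-lactamase reporter cells with liver microsomes plus NADPH.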 The procedure, abridged: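 Reporter activation was measured by LiveBLAzer fluorescence intensity in p53RE-bla cells, which had been exposed to compounds for 16 h at 37 C alongside 0.5 mg/mL human liver microsomes and 0.5 mg/mL NADPH (final concentrations).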
The nature of assay [6]: p53 small molecule agonists, cell-based qHTS assay with rat liver microsomes (AID 1963578). In outline:
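Compound in DMSO added to p53RE-bla cells 5 h post-plating; rat microsomes/NADPH 0.5 mg/mL final; 16 h, 37 C; LiveBLAzer 2 h RT.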

The nature of assay [7]: p53 small molecule agonists, cell-based qHTS assay with human liver microsomes: qHTS cell viability counter screen (AID 1963579). Also: nearly all actives have a fitted effect of over 45% in size. The procedure, abridged: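 HLM-supplemented (0.5 mg/mL final) and NADPH-supplemented (0.5 mg/mL final) p53RE-bla cultures, 4,000 cells per well, were dosed with compounds in DMSO for 16 h at 37 C; luminescent ATP detection (CellTiter-Glo, 30 min, room temperature) quantified surviving cells.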

Assay [8] can be described thus: p53 small molecule agonists, cell-based qHTS assay with rat liver microsomes: qHTS cell viability counter screen (AID 1963580). Also: nearly all actives have a fitted effect of over 45% in size. The procedure, abridged:
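Intracellular ATP, by CellTiter-Glo luminescence, defines viability. HCT-116 p53RE-bla cells, 4,000 per well, were compound-treated in the presence of rat liver microsomes and NADPH for 16 h at 37 C.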

Assay [9] can be described thus: p53 small molecule agonists, cell-based qHTS assay: qHTS cell viability counter screen (AID 1963581). Also: nearly all actives have a fitted effect of over 45% in size. In outline: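 HCT-116 p53RE-bla cells, 4,000/well, plated 5 h before compound pin transfer; 16 h at 37 C; bla substrate 2 h RT; then CellTiter-Glo, 30 min RT, luminescence.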
Assay [10] is described as follows: p53 small molecule agonists, cell-based qHTS assay (AID 1963582; active = well fitted activation curve with a large enough effect in the signal ratio in the repeat runs, not every such curve was filed as active; the % refers to the signal ratio). The procedure, abridged:
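Reporter line: p53RE-bla. Pre-incubation 5 h, 37 C, 5% CO2; compound (DMSO, pin tool) 16 h, 37 C; B/G FRET substrate 2 h RT; fluorescence intensity read.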

Assay [11] concerns the target 5-hydroxytryptamine receptor 2A (Homo sapiens) (UniProt P28223). Briefly: 5-hydroxytryptamine receptor 2A (HTR2A) small molecule antagonists, cell-based qHTS assay (AID 1963586). Also: nearly all actives have a fitted effect of over 45% in size. The procedure, abridged:
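Antagonist-mode intracellular calcium assay: DOI (4 nM) added after 5 min compound pre-incubation at room temperature to dye-loaded HTR2A-CHO cells. Fluorescence followed for 3 min, sampled every second.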

Assay [12] shares this target. Briefly: 5-hydroxytryptamine receptor 2A (HTR2A) small molecule agonists, cell-based qHTS assay (AID 1963587). Also: nearly all actives have a fitted effect of over 30% in size. The procedure, abridged: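 Kinetic calcium-flux fluorescence (2 min, 1 sec intervals) after compound addition in agonist mode. HTR2A-CHO cells were cultured 18 h, then dye-loaded 1 h at 37 C.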
Assay [13] concerns the target Muscarinic acetylcholine receptor M1 (Homo sapiens) (UniProt P11229). Briefly: Cholinergic receptor muscarinic 1 (CHRM1) small molecule antagonists, cell-based qHTS assay (AID 1963588). Also: nearly all actives have a fitted effect of over 40% in size. Also: potency is read from the fitted curve at half-maximal effect. The procedure, abridged:
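CHRM1-CHO calcium-flux assay, antagonist mode. Cells were seeded 18 h, dye-loaded 1 h at 37 C and given compound for 5 min at RT, then acetylcholine was added at 50nM. FDSS fluorescence was read 3 min; 15 concentrations, three runs.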

For assay [14] the target is unchanged. Nature of the assay: Cholinergic receptor muscarinic 1 (CHRM1) small molecule agonists, cell-based qHTS assay (AID 1963589). Also: nearly all actives have a fitted effect of over 35% in size. In outline: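 Human M1 in stable CHO line; 18 h plating, 1 h dye load 37 C; cpd added (agonist mode); Ca2+ fluorescence kinetic read, 1 s intervals; 15 conc, 3 runs.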
Assay [15] in a line: cAMP Responsive Elements (CRE) small molecule agonists, cell-based qHTS assay (AID 1963590). In outline:
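HEK 293T CRE-bla, 2,000 cells/well, 18 h preincubation 37 C/5% CO2; cpds (DMSO) pinned, 3 h; LiveBLAzer B/G FRET substrate, 2 h RT.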

Assay [16] can be described thus: cAMP Responsive Elements (CRE) small molecule antagonists, cell-based qHTS assay (AID 1963591; active = well fitted inhibition curve with a large enough effect in the signal ratio in the repeat runs, not every such curve was filed as active; the % refers to the signal ratio). In outline: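 Beta-lactamase reporter read by FRET substrate (LiveBLAzer B/G) after 2 h at room temperature. CRE-bla HEK293T cells had received compound plus 0.25 uM (final) NKH477 for 3 h at 37 °C.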
In assay [17] the target is Beta-2 adrenergic receptor (Homo sapiens) (UniProt P07550). Nature of the assay: Adrenergic beta2 receptor (ADRB2) small molecule antagonists, cell-based qHTS assay (AID 1963592). Also: nearly all actives have a fitted effect of over 50% in size. Also: potency is read from the fitted curve at half-maximal effect. In outline:
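Cells (CHO, stable ADRB2 overexpression) incubated 18-20hr at 37C; compounds added from DMSO; agonist mix (1nM isoproterenol, 100uM IBMX, 25uM Ro-20-1724) added; 0.5hr RT; d2-cAMP and anti-cAMP-cryptate added; 1hr RT; 665/615 nm read.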

The target in assay [18] is D(2) dopamine receptor (Homo sapiens) (UniProt P14416). Briefly: Dopamine D2 receptor (DRD2) small molecule agonists, cell-based qHTS assay (AID 1963594). Also: nearly all actives have a fitted effect of over 35% in size. Also: potency is read from the fitted curve at half-maximal effect. The procedure, abridged: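 cAMP accumulation in DRD2-HEK293 cells measured by HTRF after 1 h detection; compounds added 10 min before NKH477 (200nM […]) forskolin-analogue stimulation, 30 min at room temperature, with Ro20-1724 present at 0.1 mM final.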
Chain of D(2) dopamine receptor (Homo sapiens) (P14416 whole entry, looked up): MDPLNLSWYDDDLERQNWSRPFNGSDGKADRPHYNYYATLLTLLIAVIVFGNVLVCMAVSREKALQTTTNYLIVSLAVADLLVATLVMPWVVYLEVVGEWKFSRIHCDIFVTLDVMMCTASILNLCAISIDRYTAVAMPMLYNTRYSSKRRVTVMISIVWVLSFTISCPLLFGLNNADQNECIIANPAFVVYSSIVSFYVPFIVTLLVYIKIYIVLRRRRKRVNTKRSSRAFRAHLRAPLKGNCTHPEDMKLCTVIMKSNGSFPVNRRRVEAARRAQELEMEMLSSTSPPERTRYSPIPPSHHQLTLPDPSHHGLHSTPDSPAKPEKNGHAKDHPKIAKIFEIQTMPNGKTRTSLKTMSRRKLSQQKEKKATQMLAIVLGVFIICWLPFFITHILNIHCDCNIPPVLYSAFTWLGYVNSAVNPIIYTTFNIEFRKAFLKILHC

Assay [19] has the same target. Nature of the assay: Dopamine D2 receptor (DRD2) small molecule antagonists, cell-based qHTS assay (AID 1963595; active = well fitted inhibition curve with a large enough effect in the signal ratio in the repeat runs, with a control signal flat; the % refers to the signal ratio). The procedure, abridged:
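DRD2-HEK293; 0.1 mM Ro20-1724; cpd 10 min RT; NKH477 200 nM + quinpirole 12 nM, 30 min RT; HTRF cAMP (cAMP-d2/anti-cAMP cryptate), 665/620 nm ratio after 1 h.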

The target in assay [20] is Beta-2 adrenergic receptor (Homo sapiens) (UniProt P07550). Briefly: Adrenergic beta2 receptor (ADRB2) small molecule agonists, cell-based qHTS assay (AID 1963593).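 Also: CHO cells stably overexpressing human ADRB2.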 The procedure, abridged: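 CHO cells stably over-expressing ADRB2 were plated overnight at 37C, then dosed with compounds plus a stimulation mix containing 100uM IBMX and 25uM Ro-20-1724 for 0.5hr at room temperature. cAMP was measured by HTRF competition, 1hr.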
Chain of Beta-2 adrenergic receptor (Homo sapiens) (P07550 whole entry, looked up): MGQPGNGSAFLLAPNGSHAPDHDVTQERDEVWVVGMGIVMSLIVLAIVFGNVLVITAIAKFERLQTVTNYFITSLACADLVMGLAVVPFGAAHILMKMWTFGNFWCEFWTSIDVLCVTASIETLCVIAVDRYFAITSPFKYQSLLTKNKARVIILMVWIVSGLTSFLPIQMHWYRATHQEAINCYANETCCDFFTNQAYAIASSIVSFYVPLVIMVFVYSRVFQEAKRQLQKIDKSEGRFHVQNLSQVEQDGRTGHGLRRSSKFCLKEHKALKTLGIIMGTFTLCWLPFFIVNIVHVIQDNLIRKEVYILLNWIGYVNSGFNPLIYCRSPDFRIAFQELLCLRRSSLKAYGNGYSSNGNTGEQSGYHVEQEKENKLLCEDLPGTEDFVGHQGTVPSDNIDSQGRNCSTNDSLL

Records with an inconclusive call do not appear. The source made the active and inactive calls. Unless noted, calls follow the shape of the full dose curve.

Chain of Muscarinic acetylcholine receptor M1 (Homo sapiens) (P11229 whole entry, looked up): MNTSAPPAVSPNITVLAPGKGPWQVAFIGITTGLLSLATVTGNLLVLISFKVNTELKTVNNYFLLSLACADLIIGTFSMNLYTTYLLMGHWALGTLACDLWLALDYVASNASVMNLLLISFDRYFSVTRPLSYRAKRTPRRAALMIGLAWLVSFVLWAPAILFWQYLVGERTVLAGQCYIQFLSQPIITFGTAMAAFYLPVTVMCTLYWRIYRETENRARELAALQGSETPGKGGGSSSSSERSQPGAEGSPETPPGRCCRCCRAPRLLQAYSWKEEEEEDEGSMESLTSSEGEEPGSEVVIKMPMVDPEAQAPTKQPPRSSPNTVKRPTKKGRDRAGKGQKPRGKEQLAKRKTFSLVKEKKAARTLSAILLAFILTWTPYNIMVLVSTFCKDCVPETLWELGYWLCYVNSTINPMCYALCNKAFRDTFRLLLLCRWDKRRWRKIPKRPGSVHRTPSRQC
Chain of Gonadotropin-releasing hormone receptor (Homo sapiens) (P30968 whole entry, looked up): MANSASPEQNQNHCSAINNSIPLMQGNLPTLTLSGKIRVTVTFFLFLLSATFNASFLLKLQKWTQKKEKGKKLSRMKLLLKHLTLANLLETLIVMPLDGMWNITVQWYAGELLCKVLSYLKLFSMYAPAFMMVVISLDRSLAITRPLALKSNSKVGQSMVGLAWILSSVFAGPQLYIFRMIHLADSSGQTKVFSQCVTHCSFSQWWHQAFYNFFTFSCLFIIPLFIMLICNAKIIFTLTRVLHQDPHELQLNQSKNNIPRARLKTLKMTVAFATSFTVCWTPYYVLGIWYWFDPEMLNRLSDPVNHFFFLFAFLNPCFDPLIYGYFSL
Chain of 5-hydroxytryptamine receptor 2A (Homo sapiens) (P28223 whole entry, looked up): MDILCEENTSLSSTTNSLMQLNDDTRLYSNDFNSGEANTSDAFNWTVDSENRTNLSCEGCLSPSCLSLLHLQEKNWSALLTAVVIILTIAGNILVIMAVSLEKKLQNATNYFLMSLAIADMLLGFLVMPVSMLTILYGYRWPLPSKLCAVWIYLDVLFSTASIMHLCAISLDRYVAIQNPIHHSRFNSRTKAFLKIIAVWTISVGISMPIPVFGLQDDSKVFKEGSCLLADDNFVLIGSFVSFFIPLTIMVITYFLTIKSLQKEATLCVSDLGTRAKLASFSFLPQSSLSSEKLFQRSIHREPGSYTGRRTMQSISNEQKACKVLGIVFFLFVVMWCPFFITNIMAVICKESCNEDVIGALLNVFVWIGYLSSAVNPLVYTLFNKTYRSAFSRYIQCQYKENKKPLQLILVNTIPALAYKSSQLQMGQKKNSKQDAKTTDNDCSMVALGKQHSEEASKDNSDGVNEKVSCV

As to `CO[C@@H]1[C@@H](OC(N)=O)[C@@H](O)[C@H](Oc2ccc3c(O)c(NC(=O)c4ccc(O)c(CC=C(C)C)c4)c(=O)oc3c2C)OC1(C)C`, the Potency entry in assay [1], in assay [2], in assay [3], in assay [5], in assay [6] and in assay [7] was “inactive” in each case. The Potency result in assay [8], in assay [9], in assay [10], in assay [11], in assay [12] and in [13] was “inactive” in each case. The Potency entry in assay [14], in [15], in assay [16], in assay [17], in assay [18] and in [19] was “inactive” in each case. In assay [4], the result was inactive.
In the case of `CCCCCc1ccc(Cl)cc1`, the Potency result in assay [1], in assay [2], in [3], in assay [5], in assay [6] and in [7] was “inactive” in each case. Further, the Potency entry in assay [8], in [9], in assay [10], in [11], in assay [12] and in assay [13] was “inactive” each time. In addition, the Potency entry in [14], in [16], in assay [17], in assay [18] and in [19] was “inactive” in each case. Moreover, the outcome in assay [4] was inactive.
On to `CCNC(=O)C(C)OC(=O)Nc1ccccc1` (stereo unspecified), for which the Potency result in assay [1], in assay [2], in assay [3], in [5], in assay [6] and in assay [7] was “inactive” in each case. Further, the Potency entry in assay [8], in assay [9], in assay [10], in assay [11], in [12] and in [13] was “inactive” throughout. Also, the Potency entry in assay [14], in assay [15], in assay [16], in [18] and in assay [19] was “inactive” in each case. Moreover, the outcome in assay [4] was inactive.
As for `CC(C)OC(=O)c1cc2c(OCC(O)CNC(C)(C)C)cccc2[nH]1` (stereo unspecified), the Potency entry in assay [1], in assay [2], in assay [3], in assay [5], in [6] and in assay [7] was “inactive” each time. The Potency entry in [8], in [9], in assay [10], in [11], in [12] and in assay [13] was “inactive” throughout. The Potency entry in assay [14], in assay [15], in assay [16] and in [19] was “inactive” each time. Further, the outcome in assay [4] was inactive. The figures for the Potency in assay [17] and in assay [18] were 0.0033 µM (active) and 13.3 µM (active), respectively.
For `Clc1ccc2c(c1)CCc1cccnc1C2=C1CCNCC1`, the Potency in [1] is 29.8 µM (active). For the same molecule, the Potency entry in assay [2], in assay [3], in [5], in [6], in [7] and in assay [8] was “inactive” throughout. Moreover, the Potency entry in assay [9], in assay [10], in [15], in assay [17], in [18] and in assay [19] was “inactive” each time. For the same molecule, in assay [4], the outcome was inactive.
For `CC(=O)O[C@@H]1CC2CCC1(C)C2(C)C` (stereo partly specified), the Potency result in [1], in assay [2], in assay [3], in assay [6], in [7] and in assay [8] was “inactive” throughout. Also, the Potency result in assay [11], in assay [13], in [14], in [15], in assay [16] and in assay [17] was “inactive” in each case. Moreover, the Potency entry in assay [20], in [18] and in assay [19] was “inactive” throughout.
As for `Cc1cccc([N+](=O)[O-])c1C(=O)O`, the Potency result in assay [1], in [2], in [3], in [5], in assay [6] and in assay [7] was “inactive” throughout. In addition, the Potency result in assay [8], in assay [9], in assay [10], in [11], in assay [12] and in assay [13] was “inactive” throughout. Moreover, the Potency result in assay [14], in assay [15], in assay [16], in assay [17], in assay [18] and in [19] was “inactive” in each case. For the same molecule, in assay [4], the result was inactive.
Turning to `CN1Cc2cc(C(=O)N3CCC(C4CCNCC4)CC3)ccc2N[C@@H](CC(=O)O)C1=O`, the Potency entry in assay [1], in assay [2], in assay [3], in assay [7], in [8] and in [9] was “inactive” throughout. The Potency entry in assay [12], in assay [14], in [15], in assay [16], in assay [17] and in assay [20] was “inactive” each time. In assay [18], the Potency result was “inactive”. In assay [13], the Potency was 1.63 µM (active).
